Results from the supplement of paper PMC11732987, “Enantioselective OTUD7B fragment discovery through chemoproteomics screening and high-throughput optimisation” (Communications Chemistry, 2025).

Assays:
Assay in all cases: log2 ratio of Biotin-Ahx-Ub-VS probe labelling (fragment/DMSO); higher = less target engagement (more negative = stronger competition), active = hit call of the paper (q ≤ 0.05, log2 ratio ≤ -1)
Settings in all cases: compound concentration: 200 uM; treatment time: 3 h
[1] = biological target: T1, USP19 (UniProt O94966)
T1 sequence (whole entry): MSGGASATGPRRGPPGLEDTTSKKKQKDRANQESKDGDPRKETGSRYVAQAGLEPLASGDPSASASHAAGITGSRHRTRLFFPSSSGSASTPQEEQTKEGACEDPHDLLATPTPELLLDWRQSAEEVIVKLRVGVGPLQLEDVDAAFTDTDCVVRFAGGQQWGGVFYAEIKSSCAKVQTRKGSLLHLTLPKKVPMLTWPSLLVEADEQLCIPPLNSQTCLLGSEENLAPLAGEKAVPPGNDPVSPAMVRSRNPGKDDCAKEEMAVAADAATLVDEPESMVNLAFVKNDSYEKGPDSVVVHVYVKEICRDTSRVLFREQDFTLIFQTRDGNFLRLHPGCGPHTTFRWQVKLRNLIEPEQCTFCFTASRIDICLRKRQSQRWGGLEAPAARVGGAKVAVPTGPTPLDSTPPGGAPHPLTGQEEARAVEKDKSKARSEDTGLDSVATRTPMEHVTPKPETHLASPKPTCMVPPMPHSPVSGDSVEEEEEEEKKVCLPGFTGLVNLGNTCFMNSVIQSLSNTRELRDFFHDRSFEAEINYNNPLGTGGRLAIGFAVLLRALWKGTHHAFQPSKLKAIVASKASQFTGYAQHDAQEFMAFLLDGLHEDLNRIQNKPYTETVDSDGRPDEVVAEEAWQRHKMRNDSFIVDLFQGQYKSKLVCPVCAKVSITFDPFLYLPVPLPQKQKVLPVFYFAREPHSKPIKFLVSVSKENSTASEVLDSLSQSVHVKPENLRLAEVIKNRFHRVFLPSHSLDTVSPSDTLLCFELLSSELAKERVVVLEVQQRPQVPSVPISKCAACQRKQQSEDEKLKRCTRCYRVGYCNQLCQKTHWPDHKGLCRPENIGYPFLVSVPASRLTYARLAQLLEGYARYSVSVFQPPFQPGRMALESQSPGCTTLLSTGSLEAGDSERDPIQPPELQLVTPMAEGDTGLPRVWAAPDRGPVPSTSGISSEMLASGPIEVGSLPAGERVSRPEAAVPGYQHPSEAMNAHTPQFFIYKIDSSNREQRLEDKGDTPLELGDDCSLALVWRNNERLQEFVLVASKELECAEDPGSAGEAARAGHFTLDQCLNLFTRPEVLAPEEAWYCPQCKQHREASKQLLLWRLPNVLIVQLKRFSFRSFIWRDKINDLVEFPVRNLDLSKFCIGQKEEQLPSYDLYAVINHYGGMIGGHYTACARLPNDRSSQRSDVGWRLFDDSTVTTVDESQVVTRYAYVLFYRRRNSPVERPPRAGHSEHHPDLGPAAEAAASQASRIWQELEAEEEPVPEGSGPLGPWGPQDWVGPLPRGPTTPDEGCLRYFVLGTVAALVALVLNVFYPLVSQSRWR
In short: (§1)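 HEK293T lysate, 495 µg per sample in Tris/CHAPS/IGEPAL buffer with protease inhibitors, was treated in triplicate with fragment at 200 µM or vehicle for 3 h and then with Biotin-Ahx-Ub-VS at 0.5 µM final for 1 h. Labelled DUBs were NeutrAvidin-enriched, digested with LysC and trypsin, and run by diaPASEF LC-MS/MS. Spectronaut label-free quantities were global-median-normalised, and values are average log2 fragment/vehicle ratios by unpaired t-test on proteins with ≥2 unique peptides.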

[2] = biological target: T2, USP22 (UniProt Q9UPT9)
T2 sequence (whole entry): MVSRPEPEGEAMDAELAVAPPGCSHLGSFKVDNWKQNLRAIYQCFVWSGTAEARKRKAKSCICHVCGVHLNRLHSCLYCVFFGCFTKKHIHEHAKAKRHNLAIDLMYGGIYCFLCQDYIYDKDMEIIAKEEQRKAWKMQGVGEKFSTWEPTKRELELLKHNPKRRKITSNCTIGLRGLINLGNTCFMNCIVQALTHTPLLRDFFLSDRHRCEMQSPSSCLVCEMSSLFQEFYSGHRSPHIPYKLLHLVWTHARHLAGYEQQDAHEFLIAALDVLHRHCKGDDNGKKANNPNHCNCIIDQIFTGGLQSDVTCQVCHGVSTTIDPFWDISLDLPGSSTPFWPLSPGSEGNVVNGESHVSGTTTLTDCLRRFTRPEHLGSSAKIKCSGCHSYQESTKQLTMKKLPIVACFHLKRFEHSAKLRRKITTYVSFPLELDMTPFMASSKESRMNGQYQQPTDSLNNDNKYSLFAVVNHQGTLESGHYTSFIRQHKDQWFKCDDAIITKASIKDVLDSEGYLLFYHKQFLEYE
In short: as §1

[3] = biological target: USP24 (UniProt Q9UPU5)
In short: as §1

[4] = biological target: T3, USP25 (UniProt Q9UHP3)
T3 sequence (whole entry): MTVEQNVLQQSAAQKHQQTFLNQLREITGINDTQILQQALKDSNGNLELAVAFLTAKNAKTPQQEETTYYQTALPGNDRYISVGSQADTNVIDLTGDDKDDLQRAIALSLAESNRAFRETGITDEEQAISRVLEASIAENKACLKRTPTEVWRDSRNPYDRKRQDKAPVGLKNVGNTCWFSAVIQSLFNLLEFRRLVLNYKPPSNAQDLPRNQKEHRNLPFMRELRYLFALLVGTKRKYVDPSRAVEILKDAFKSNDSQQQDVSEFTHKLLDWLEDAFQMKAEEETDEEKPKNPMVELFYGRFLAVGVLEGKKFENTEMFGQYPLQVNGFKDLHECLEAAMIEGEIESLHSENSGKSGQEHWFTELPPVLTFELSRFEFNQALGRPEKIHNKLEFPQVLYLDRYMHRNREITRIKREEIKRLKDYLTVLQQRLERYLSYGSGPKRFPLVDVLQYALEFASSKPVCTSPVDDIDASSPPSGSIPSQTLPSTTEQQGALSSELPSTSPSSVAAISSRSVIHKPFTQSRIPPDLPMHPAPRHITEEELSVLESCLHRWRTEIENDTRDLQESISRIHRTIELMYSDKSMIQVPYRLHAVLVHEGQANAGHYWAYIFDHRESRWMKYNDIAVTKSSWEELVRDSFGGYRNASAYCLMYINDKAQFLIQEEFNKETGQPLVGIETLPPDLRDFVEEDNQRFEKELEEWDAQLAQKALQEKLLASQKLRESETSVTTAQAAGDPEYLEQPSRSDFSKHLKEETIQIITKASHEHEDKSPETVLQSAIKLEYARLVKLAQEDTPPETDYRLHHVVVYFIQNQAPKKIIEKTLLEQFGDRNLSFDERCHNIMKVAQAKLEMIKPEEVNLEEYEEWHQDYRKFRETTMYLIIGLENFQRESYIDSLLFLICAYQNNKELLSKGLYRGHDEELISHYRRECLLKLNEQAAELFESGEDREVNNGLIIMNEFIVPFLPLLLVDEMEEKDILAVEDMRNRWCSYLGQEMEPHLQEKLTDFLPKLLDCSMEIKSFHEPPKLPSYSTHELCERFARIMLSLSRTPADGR
In short: as §1

[5] = biological target: T4, USP28 (UniProt Q96RU2)
T4 sequence (whole entry): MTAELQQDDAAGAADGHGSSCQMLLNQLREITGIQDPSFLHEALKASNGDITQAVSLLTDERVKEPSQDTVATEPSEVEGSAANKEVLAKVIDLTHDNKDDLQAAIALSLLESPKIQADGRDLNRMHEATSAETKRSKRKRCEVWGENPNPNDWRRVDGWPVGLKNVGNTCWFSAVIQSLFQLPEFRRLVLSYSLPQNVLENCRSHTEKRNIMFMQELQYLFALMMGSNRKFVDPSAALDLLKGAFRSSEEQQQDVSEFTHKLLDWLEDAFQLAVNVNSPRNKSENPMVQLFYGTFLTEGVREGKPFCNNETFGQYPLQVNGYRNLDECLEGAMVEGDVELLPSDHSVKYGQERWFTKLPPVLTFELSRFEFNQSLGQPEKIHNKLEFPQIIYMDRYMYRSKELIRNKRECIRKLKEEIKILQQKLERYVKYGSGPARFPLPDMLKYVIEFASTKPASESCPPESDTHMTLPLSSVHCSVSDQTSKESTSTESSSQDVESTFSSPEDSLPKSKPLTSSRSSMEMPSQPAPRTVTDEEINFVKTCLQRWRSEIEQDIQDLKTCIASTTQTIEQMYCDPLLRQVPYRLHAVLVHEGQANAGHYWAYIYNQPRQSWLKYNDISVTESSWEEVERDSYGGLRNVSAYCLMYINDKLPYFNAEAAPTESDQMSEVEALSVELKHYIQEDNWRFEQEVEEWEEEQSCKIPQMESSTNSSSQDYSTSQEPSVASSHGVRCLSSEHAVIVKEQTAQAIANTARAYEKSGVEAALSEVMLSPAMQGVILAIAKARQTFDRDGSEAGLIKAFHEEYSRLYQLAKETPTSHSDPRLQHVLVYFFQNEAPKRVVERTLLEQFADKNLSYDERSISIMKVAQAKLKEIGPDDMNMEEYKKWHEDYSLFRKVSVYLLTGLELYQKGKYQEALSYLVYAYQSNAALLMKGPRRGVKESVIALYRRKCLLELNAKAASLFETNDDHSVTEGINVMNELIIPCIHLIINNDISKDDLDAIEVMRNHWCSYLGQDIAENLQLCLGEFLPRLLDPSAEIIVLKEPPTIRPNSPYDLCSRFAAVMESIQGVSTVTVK
In short: as §1

Measured: log2 ratio of Biotin-Ahx-Ub-VS probe labelling

Chain of USP24 (Q9UPU5 whole entry): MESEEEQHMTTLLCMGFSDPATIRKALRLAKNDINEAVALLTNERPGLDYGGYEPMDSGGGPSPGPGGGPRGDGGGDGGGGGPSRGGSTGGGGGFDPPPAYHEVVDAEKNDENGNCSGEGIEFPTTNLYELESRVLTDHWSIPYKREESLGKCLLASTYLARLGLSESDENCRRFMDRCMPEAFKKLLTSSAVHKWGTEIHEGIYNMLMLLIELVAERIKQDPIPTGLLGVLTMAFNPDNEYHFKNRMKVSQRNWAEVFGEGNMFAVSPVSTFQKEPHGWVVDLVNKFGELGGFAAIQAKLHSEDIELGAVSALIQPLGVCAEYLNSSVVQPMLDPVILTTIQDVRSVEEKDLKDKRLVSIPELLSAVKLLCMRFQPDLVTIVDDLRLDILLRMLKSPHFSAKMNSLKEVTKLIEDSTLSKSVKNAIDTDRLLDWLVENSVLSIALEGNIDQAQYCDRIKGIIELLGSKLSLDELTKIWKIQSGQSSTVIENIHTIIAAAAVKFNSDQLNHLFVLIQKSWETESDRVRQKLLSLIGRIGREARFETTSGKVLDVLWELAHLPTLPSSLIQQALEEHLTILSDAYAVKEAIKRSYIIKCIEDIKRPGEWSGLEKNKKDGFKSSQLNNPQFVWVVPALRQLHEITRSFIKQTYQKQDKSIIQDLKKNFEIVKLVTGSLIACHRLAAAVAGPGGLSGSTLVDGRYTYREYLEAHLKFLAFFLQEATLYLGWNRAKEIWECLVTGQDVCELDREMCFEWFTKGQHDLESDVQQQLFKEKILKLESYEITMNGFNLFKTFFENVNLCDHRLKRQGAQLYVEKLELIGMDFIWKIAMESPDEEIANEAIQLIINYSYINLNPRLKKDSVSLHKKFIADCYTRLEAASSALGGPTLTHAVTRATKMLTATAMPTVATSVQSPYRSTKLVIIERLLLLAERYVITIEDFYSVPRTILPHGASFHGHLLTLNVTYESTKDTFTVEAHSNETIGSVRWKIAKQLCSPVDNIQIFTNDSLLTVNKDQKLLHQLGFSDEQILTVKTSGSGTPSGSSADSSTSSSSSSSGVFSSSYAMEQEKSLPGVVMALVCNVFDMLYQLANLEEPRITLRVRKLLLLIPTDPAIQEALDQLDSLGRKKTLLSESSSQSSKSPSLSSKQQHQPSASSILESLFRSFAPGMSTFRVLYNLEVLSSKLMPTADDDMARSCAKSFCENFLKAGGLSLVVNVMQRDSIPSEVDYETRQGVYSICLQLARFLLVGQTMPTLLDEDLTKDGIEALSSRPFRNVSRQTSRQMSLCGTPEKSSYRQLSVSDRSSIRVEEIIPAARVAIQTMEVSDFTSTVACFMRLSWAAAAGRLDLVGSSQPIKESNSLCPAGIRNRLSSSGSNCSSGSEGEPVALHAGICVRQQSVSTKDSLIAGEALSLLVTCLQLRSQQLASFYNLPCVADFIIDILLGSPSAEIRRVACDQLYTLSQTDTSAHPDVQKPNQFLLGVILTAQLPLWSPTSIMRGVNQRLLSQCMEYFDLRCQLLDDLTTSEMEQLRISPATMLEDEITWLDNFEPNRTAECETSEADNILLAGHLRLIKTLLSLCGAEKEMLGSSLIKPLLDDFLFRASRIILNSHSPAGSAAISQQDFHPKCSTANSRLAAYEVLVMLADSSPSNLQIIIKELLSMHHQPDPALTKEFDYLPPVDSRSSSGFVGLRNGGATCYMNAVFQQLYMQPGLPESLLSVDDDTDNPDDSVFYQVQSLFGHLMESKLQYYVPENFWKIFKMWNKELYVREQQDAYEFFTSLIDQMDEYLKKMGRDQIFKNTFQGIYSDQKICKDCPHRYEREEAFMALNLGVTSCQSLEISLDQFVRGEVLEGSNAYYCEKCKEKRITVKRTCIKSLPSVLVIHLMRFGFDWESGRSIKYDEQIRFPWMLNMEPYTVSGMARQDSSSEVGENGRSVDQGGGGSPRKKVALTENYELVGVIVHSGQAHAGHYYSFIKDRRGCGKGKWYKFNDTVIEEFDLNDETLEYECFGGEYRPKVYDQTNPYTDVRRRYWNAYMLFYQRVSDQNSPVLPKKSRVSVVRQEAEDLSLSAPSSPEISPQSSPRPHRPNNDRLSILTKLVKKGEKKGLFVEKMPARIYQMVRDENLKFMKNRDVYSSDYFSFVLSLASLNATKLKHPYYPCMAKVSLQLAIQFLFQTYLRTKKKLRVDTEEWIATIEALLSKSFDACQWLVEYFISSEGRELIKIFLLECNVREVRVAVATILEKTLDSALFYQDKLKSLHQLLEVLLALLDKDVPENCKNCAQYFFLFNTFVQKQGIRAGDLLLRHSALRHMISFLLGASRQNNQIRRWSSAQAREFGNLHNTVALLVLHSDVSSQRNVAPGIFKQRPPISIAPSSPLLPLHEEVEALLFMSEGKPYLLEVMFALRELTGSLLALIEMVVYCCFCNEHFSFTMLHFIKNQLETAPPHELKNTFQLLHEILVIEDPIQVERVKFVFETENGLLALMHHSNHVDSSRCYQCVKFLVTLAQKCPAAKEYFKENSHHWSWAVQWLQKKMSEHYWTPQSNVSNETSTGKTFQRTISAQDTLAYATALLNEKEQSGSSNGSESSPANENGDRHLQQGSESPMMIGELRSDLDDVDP

Cc1ccc2nnc(CNC(=O)CCl)n2c1
inactive: [1] -0.0329 | [2] -0.259 | [3] 0.0887 | [4] 0.182 | [5] -0.241
